Test results published in PubChem BioAssay (NCATS).
Where “and” joins values, the source holds several entries; their conditions need not be identical. Equal values may be shown once. Results filed as inconclusive are left out. Some structures have more than one record in an assay (separate samples or runs), and their calls can disagree. Calls of active or inactive are those of the source. The call rests on the fitted dose curve; in most records, active means well fitted curve in the direction sought with a large enough effect; inconclusive means small, poorly fitted or top-dose-only effect, or another doubt; inactive means no such curve, though single readings can be large; an effect the other way counts as inactive or inconclusive.

Tests used:
[1] = biological target: Glutathione peroxidase 1 (Homo sapiens) (UniProt P07203); assay: Primary qHTS Assay for Inhibitors of Recombinant Selenoprotein Glutathione Peroxidase 1 (GPX1) (AID 1845191); further: nearly all actives have a fitted effect of over 65% in size; further: potency means the concentration at half of the fitted maximal effect
Chain of Glutathione peroxidase 1 (Homo sapiens) (P07203 whole entry, looked up): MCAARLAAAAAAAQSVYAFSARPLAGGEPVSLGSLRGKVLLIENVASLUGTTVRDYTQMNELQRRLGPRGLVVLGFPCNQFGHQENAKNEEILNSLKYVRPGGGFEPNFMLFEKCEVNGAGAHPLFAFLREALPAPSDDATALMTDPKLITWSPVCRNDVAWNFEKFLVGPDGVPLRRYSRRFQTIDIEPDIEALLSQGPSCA
In short: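 GPX1 10 nM, GR 100 nM, GSH 1 mM, NADPH 0.5 mM, CHP 0.5 mM (final). 30-min cpd preincubation, RT. Ex340/Em450 read t=0, t=15 min.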

[2] = biological target: Phospholipid hydroperoxide glutathione peroxidase GPX4 (Homo sapiens) (UniProt P36969); assay: Primary qHTS Assay for Inhibitors of Recombinant Selenoprotein Glutathione Peroxidase 4 (GPX4) (AID 1845192); further: nearly all actives have a fitted effect of over 65% in size
Chain of Phospholipid hydroperoxide glutathione peroxidase GPX4 (Homo sapiens) (P36969 whole entry, looked up): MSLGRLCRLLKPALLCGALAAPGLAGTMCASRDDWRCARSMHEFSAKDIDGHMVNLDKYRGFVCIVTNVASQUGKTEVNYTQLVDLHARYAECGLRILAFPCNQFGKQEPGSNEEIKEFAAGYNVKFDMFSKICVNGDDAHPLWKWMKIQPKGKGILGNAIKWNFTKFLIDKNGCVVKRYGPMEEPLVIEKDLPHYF
In short: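 qHTS, GR-coupled: GPX4 200 nM + cpd 30 min RT → GSH 1 mM, NADPH 0.5 mM, GR 100 nM → CHP 0.5 mM start; fluor 340/450 at t0 and t15 min; no-enzyme wells as control.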

[3] = Quantitative High-Throughput drug screen in 47 multiple myeloma cell lines against the NCATS MIPE library collection: FR4_PLB cell viability assay (AID 1918924; further: nearly all actives have a fitted effect of over 35% in size; further: potency means the concentration at half of the fitted maximal effect)
In short: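 Relative luminescence from CellTiter-Glo served as the viability signal, referenced to DMSO-treated (100%) and cell-free medium (0%) controls. Treatment lasted 48 hours at 37C with 500 cells per well.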

[4] = Quantitative High-Throughput drug screen in 47 multiple myeloma cell lines against the NCATS MIPE library collection: Delta47_JCRB cell viability assay (AID 1918925; further: nearly all actives have a fitted effect of over 45% in size; further: potency means the concentration at half of the fitted maximal effect)
In short: (§1)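 CellTiter-Glo luminescence (ATP) after 48 h compound exposure, 37C/5% CO2; 500 cells/well; MIPE 4.0 approved/investigational drugs pinned in; DMSO = 100%, media only = 0% viability.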

[5] = Quantitative High-Throughput drug screen in 47 multiple myeloma cell lines against the NCATS MIPE library collection: EJM_DSMZ cell viability assay (AID 1918926; further: nearly all actives have a fitted effect of over 30% in size; further: potency means the concentration at half of the fitted maximal effect)
In short: as §1

[6] = Quantitative High-Throughput drug screen in 47 multiple myeloma cell lines against the NCATS MIPE library collection: AMO1_DSMZ cell viability assay (AID 1918927; further: nearly all actives have a fitted effect of over 30% in size; further: potency means the concentration at half of the fitted maximal effect)
In short: as §1

[7] = biological target: Luciferin 4-monooxygenase (Photinus pyralis) (UniProt P08659); assay: Primary firefly luciferase (FLuc) qHTS assay for identification of artifact compounds. (AID 1845220); conditions: outcome: dose series up to 54.1 µM; further: nearly all actives have a fitted effect of over 60% in size
In short: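 qHTS, 15 min compound preincubation with substrate (10 uM luciferin, 10 uM ATP) at RT, then 10 nM FLuc; 5 min; luminescence; % inhibition vs no-enzyme/DMSO controls, 4-parameter Hill fit.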

[8] = Primary fluorescence-based thiol-reactive (MSTI) qHTS assay for identification of artifact compounds. (AID 1845221);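 further: series mostly up to about 54 µM; thiol-reactive compounds lower the probe fluorescence signal; nearly all actives have a fitted effect of over 65% in size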
In short: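 A multi-concentration qHTS design tested compounds against 4 uM MSTI, pH 7.4 phosphate-buffered saline. Plates were protected from light for 1 h at room temperature before imaging fluorescence.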

[9] = test system: Nanoluciferase (engineered Oplophorus gracilirostris luciferase); assay: Primary Nanoluciferase (NLuc) qHTS assay for identification of artifact compounds. (AID 1845222); further: series mostly up to about 54 µM
In short: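 Luminescence read-out of secreted NLuc in S16 cell conditioned medium (1:55); compounds tested with 15 min RT preincubation, then Nano-Glo substrate 1:100, 5 min. % inhibition vs no-enzyme and DMSO controls, 4-parameter Hill fit.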

[10] = Primary redox qHTS assay for identification of artifact compounds. (AID 1845223)
In short: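 Redox-cycling detection via DTT (250 uM final) oxidation coupled to Amplex Red (25 uM)/HRP (250 mU/mL) in HBSS. 15 min preincubation plus 30 min after DTT, room temperature. Ex/Em 525/598 nm; 4-parameter Hill fit against DMSO and 10 uM DA3003.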

Measured: Potency

CCCc1nc(C)c2c(=O)[nH]c(-c3cc(S(=O)(=O)N4CCN(CC)CC4)ccc3OCC)nn12
active: [3] 8.33 µM | [4] 5.9 µM | [5] 9.35 µM | [6] 7.43 µM
inactive: [1] | [2]

Nc1nc(F)nc2c1ncn2[C@@H]1O[C@H](CO)[C@@H](O)[C@@H]1O
inactive: [1] | [2] | [7] | [8] | [9] | [10]
active: [3] 0.187 µM | [4] 0.148 µM | [5] 0.418 µM | [6] 0.372 µM

CC(C(=O)O)c1ccc2c(c1)CC(=O)c1ccccc1S2 (centres undefined)
inactive: [2] | [7] | [8] | [9] | [10] | [3] | [4] | [5]
inactive and 16.1 µM (active): [1]

CCCN[C@H]1CCc2nc(N)sc2C1
inactive: [1] | [2] | [3] | [4] | [5]

CN(C)c1ccc(C(=C2C=CC(=[N+](C)C)C=C2)c2ccc(N(C)C)cc2)cc1
inactive: [1] | [2]
active: [3] 0.132 µM | [4] 0.0105 µM | [5] 0.148 µM

Cc1cccc(N(C)C(=S)Oc2ccc3ccccc3c2)c1
inactive: [1] | [2] | [3] | [4] | [5]

COC(=O)Nc1nc2ccc(Sc3ccccc3)cc2[nH]1
inactive: [1] | [2]
active: [3] 0.935 µM | [4] 1.05 µM | [5] 16.6 µM | [6] 0.833 µM

CN(C)CCc1c[nH]c2ccc(CS(=O)(=O)N3CCCC3)cc12
inactive: [1] | [2] | [3] | [4] | [5] | [6]

CC[C@H](NC(C)C)[C@H](O)c1ccc(O)c2[nH]c(=O)ccc12
inactive: [1] | [2] | [3] | [4] | [5] | [6]

COc1ccc(-c2ccc3cc(C(=O)O)ccc3c2)cc1C12CC3CC(CC(C3)C1)C2
inactive: [1] | [2] | [3] | [4] | [5] | [6]

COC(=O)Nc1nc2ccc(S(=O)c3ccccc3)cc2[nH]1 (centres undefined)
active: [3] 7.43 µM | [4] 6.62 µM
inactive: [1] | [2]

CCCCc1oc2ccc(NS(C)(=O)=O)cc2c1C(=O)c1ccc(OCCCN(CCCC)CCCC)cc1
active: [3] 16.6 µM | [4] 11.8 µM | [5] 16.6 µM | [6] 9.35 µM
inactive: [1] | [2] | [7] | [9] | [10]

COC(=O)Nc1nc2ccc(C(=O)c3ccccc3)cc2[nH]1
inactive: [1] | [2]
active: [3] 0.296 µM | [4] 1.66 µM | [5] 4.69 µM

NCCCC(O)(P(=O)(O)O)P(=O)(O)O
inactive: [1] | [2] | [3] | [4] | [5] | [6]

O=S(=O)(O)CCS
inactive: [1] | [2] | [3] | [4] | [5]

Cc1onc(-c2ccccc2Cl)c1C(=O)N[C@@H]1C(=O)N2[C@@H]1SC(C)(C)[C@@H]2C(=O)O
inactive: [1] | [2] | [7] | [8] | [9] | [10] | [3] | [4] | [5] | [6]

CC1(C)[C@H](C(=O)O)N2C(=O)C[C@H]2S1(=O)=O
inactive: [1] | [2] | [7] | [8] | [9] | [10] | [3] | [4] | [5]

C[C@@H]1C[C@H]2[C@@H]3CCC4=CC(=O)C=C[C@]4(C)[C@@]3(Cl)[C@@H](O)C[C@]2(C)[C@@]1(OC(=O)c1ccco1)C(=O)CCl
inactive: [1] | [2]
active: [3] 26.4 µM | [4] 2.96 µM | [5] 4.69 µM | [6] 1.48 µM

O=c1oc2c(O)c(O)cc3c(=O)oc4c(O)c(O)cc1c4c23
inactive: [1] | [2] | [3] | [4]

CCN(C)C(=O)Oc1cccc([C@H](C)N(C)C)c1
inactive: [1] | [2] | [3] | [4] | [5]

COc1cc([C@@H]2c3cc4c(cc3[C@H](O)[C@H]3COC(=O)[C@H]23)OCO4)cc(OC)c1OC
inactive: [1] | [2] | [3] | [4] | [5] | [6]

O=C(O)CSCC(=O)NC1CCSC1=O (centres undefined)
inactive: [1] | [2] | [3] | [4] | [5]

N=C(N)c1ccc(OCCCCCOc2ccc(C(=N)N)cc2)cc1
inactive: [1] | [2]
active: [3] 18.7 µM | [4] 5.26 µM | [5] 14.8 µM

Nc1[nH]c(=O)ncc1F
inactive: [1] | [2] | [3] | [4] | [5]
active: [6] 4.69 µM

O=C(O)c1cc(=O)[nH]c(=O)[nH]1
inactive: [1] | [2] | [3] | [4] | [5] | [6]

CC(C)OC(=O)OCOP(=O)(CO[C@H](C)Cn1cnc2c(N)ncnc21)OCOC(=O)OC(C)C
active: [6] 20.9 µM
inactive: [1] | [2] | [3]
